An excerpt weighted towards active compounds, which were near 2.6% of everything screened.
KKLEB cytotox: reduces viability of KKLEB cystic fibrosis airway cells. KKLEB CF airway cells viability, ATPlite luminescence, overnight; stronger effect = lower value; cells stimulated with P. aeruginosa culture filtrate. 360,000 compounds, 0.36% hits. activity change (cytotoxicity), % at 5 µM;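 active means corrected activity change at or below -50% at 5 µM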
TROY signal inh: inhibitors of TROY-dependent NF-kB signaling; Q293 LMP1-TROYcd NF-kB luciferase reporter, 4 h; inhibition, % at 10 µM; 360,000 compounds, 0.98% hits;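 active means compounds whose plate-normalised and pattern-corrected inhibition of the luciferase reporter signal at the single screening dose is 50% or more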
CF NFkB inh: inhibitors of cystic fibrosis induced NF-kB. KKLEB NF-kB-GFP reporter, PAF-induced, GFP fluorescence overnight. inhibition, % at 5 µM. 360,000 compounds, 0.86% hits;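 active means at least 50% inhibition at 5 µM, scaled per plate between neutral and stimulator controls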;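 further: PAF is a Pseudomonas aeruginosa culture filtrate used as stimulus; plate controls were PAF-stimulated DMSO wells for no effect and unstimulated DMSO wells for full effect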
TWEAK Fn14 block: TWEAK-Fn14 signaling inhibition. 360,000 compounds, 2% hits. AID 1159606. inhibition, % at 10 µM. TWEAK-stimulated Fn14 reporter cells, luciferase luminescence, 8 h; in the data active means inhibition above about 50%
LGR2 inh: inhibitors of bursicon-induced Drosophila LGR2 receptor cAMP signaling; HEK293 LGR2, CRE-luciferase, bursicon-stimulated, 4 h; inhibition, % at 9.99 µM; 380,000 compounds, 0.35% hits; AID 720647;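 active means drop in luminescence signal, shown as inhibition above about 50% in the replicate tests, limit read from the data, passing the limit was not always enough; inconclusive means probably only some replicates passing the limit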;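 further: agonist challenge used bursicon conditioned medium at about half maximal strength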
EWS-Fli inh: inhibitors of EWS/Fli oncoprotein transcriptional activity; 350,000 compounds, 0.67% hits; AID 651661; inhibition, % at 12.6 µM; A673 NR0B1-luciferase reporter, viability-normalised;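 active means mean inhibition of at least 50% after viability correction, with every replicate also passing that limit; inconclusive means mean reaches 50% but only one of two replicates passes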;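 further: firefly luciferase signal divided by Alamar Blue viability fluorescence both relative to DMSO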
The depositor's hits bear a star; ? = inconclusive; . = not tested or not shown; ! = repeats disagree.

SMILES | KKLEB cytotox | TROY signal inh | CF NFkB inh | TWEAK Fn14 block | LGR2 inh | EWS-Fli inh
c1ccc(-n2ncc3c(N4CCCCC4)ncnc32)cc1 | -37.3 | 71.4* | -18.7 | 95.1* | 60.9* | 74.9*
C[C@@H]1CN([C@H](C)CO)S(=O)(=O)c2ccc(C3=CCCC3)cc2O[C@H]1CN(C)CC1CCOCC1 | . | . | . | . | -0.9 | 18.2
O=C(CSCc1ccccc1)NNC(=S)Nc1cccc(Cl)c1Cl | 8.8 | . | 3.9 | 63.6* | . | .
N=C1SCC(=O)N1c1ncc(Cc2ccccc2Cl)s1 | 4.3 | 48.0 | 4.6 | 100.2* | 7.7 | 14.4
Cc1c(NC(=O)/C(=C\c2ccccc2)NC(=O)c2ccccc2)c(=O)n(-c2ccccc2)n1C | -10.5 | -9.0 | 6.3 | 93.6* | . | .
COc1cccc(NCc2cc3c(C(C)(C)C)nn(-c4ccccc4)c3[nH]c2=O)c1 | 15.3 | 3.1 | -19.5 | 27.1 | 8.4 | .
CN(C)C(=O)c1nc2ccccc2s1 | -2.4 | 20.8 | -9.5 | 17.5 | -24.6 | -30.2
CC(=O)O[C@]1(C(C)=O)CC[C@H]2[C@@H]3C[C@H](C)C4=CC(=O)CC[C@]4(C)[C@H]3CC[C@@]21C | 21.2 | 2.3 | 53.1* | -14.1 | 0.4 | 3.9
Cc1ccc(-n2c(C)cc(C(=O)COC(=O)C3=NNC(=O)CC3)c2C)cc1 | -2.3 | 5.1 | 9.3 | 15.5 | . | .
O=C(C[C@@H]1CC[C@H](NC(=O)Nc2ccccc2)[C@H](CO)O1)NCc1ccccn1 | . | . | . | . | 4.2 | -0.1
CC(=O)N1[C@@H](CO)[C@@H](c2ccccc2)C12CN(C(=O)Nc1ccccc1F)C2 | . | . | . | . | 4.1 | -4.2
c1ccc2nc(-c3ccc(N4CCOCC4)cc3)ccc2c1 | -46.3 | 53.4* | -19.5 | 89.7* | . | .
Cc1nc(C)c(C(=O)Nc2ncc([N+](=O)[O-])s2)o1 | -2.2 | 33.1 | -3.8 | 85.4* | 43.2 | 57.5*
O=C(/C=C/Nc1ccccc1Br)c1ccccn1 | -4.1 | 83.8* | 4.2 | 104.5* | . | .
Cc1nn(C)cc1C(=O)Nc1ccc2c(c1)OCCO2 | 6.4 | 41.4 | -15.7 | 66.5* | 1.8 | -8.8
C[C@H](CO)N1C[C@H](C)[C@H](CN(C)C(=O)Cc2ccccc2)Oc2ncc(C#CCN(C)C)cc2C1=O | . | . | . | . | 7.9 | -10.0
O=C1c2cc([N+](=O)[O-])ccc2-c2cc(Br)c(N=C(NO)C(F)(F)F)cc21 | -23.3 | 79.0* | 28.8 | -62.9 | 13.2 | -9.2
COc1cc(C(=O)NCC(=O)N2CCN(S(=O)(=O)c3cc(C)ccc3C)CC2)cc(OC)c1OC | -15.8 | -16.5 | 14.0 | 3.1 | 15.9 | 54.3*
Cc1c(C(=O)N2CCN(c3ccc(F)cc3)CC2)sc2ncnc(N3CCN(c4ccccn4)CC3)c12 | -2.9 | 52.6* | 5.0 | 60.4* | 32.8 | 29.8
COc1cc(NC(=S)NCCC(c2ccccc2)c2ccccc2)c(OC)cc1Cl | -3.5 | 53.0* | 6.1 | 30.1 | -9.9 | .
COc1ccc(/C=N/NC(=O)c2ccc(N(C)S(=O)(=O)c3ccccc3)cc2)cc1 | -4.2 | -4.0 | 19.5 | 51.4* | 16.6 | .
COc1ccc(S(=O)(=O)N(C)C[C@@H]2OCCCC[C@@H](C)Oc3ccc(NC(=O)CCCN(C)C)cc3C(=O)N([C@H](C)CO)C[C@H]2C)cc1 | . | . | . | . | 18.9 | -4.6
N#C/C(=C\Nc1ccccc1O)c1nc2ccccc2o1 | 2.5 | 51.5* | -17.1 | 42.9 | 37.2 | -13.1
Fc1ccc(N=Cc2ccc[nH]2)cc1 | 7.2 | 1.8 | 0.2 | 10.0 | 2.2 | 10.0
C[C@@H]1CN([C@@H](C)CO)C(=O)Cc2cc(NS(=O)(=O)c3cccs3)ccc2O[C@@H]1CN(C)Cc1ccc(C(F)(F)F)cc1 | . | . | . | . | 5.3 | 4.1
SMILES | KKLEB cytotox | TROY signal inh | CF NFkB inh | TWEAK Fn14 block | LGR2 inh | EWS-Fli inh
O=C(O)C[C@@H]1C[C@@H]2c3cc(NS(=O)(=O)c4ccc(F)cc4)ccc3O[C@@H]2[C@H](CO)O1 | . | . | . | . | 4.5 | .
O=[N+]([O-])c1ccccc1N/N=C/c1ccccc1 | 5.9 | -29.0 | -14.9 | 15.2 | -100.8 | -98.4
C[C@@H]1CN([C@H](C)CO)C(=O)Cc2cc(N(C)C)ccc2O[C@@H]1CN(C)S(=O)(=O)c1cccs1 | . | . | . | . | -29.1 | -20.8
CCOc1ccc(S(=O)(=O)NCc2cccnc2)cc1NC(=O)c1ccccc1 | 6.0 | -18.2 | 8.6 | -5.6 | -27.7 | -12.5
COc1ccc(CNc2nc3nc(C)cc(C)n3n2)cc1OC | 7.3 | -5.8 | 4.8 | 9.8 | . | .
CCC(=O)N1CCN(c2ccc(NC(=O)c3ccc([N+](=O)[O-])o3)cc2Cl)CC1 | -58.0* | -10.4 | 86.2* | 17.0 | 5.0 | ?
CC(SC#N)C(=O)C12CC3CC(CC(C3)C1)C2 (stereo not given) | -22.0 | 41.1 | 43.9 | 72.0* | . | 2.6
N#C[C@H]1[C@@H](c2ccc(-c3cccc(F)c3)cc2)[C@H](CO)N1C(=O)CN1CCOCC1 | . | . | . | . | -0.1 | -0.5
COc1ccc(C2c3[nH]c4ccccc4c3CCN2Cc2cccn2-c2ncccn2)cc1C (stereo not given) | -10.8 | 71.2* | 22.3 | 56.3* | 6.7 | 22.4
CN1CCN(C(=O)C[C@H]2C[C@@H]3c4cc(NC(=O)C5CCC5)ccc4O[C@@H]3[C@H](CO)O2)CC1 | . | . | . | . | 4.7 | -2.3
C[C@@H]1CCCCO[C@@H](CN(C)Cc2ccc3c(c2)OCO3)[C@H](C)CN([C@@H](C)CO)C(=O)c2cc(NC(=O)Cc3ccccc3)ccc2O1 | . | . | . | . | -26.4 | 7.5
O=CC1=C(c2ccccc2)Oc2ccccc2O1 | -4.6 | 38.0 | 36.7 | 58.3* | 10.1 | 36.9
COc1ccc(C(=O)/C=C/C(=O)N(CC(=O)NC2CCCCC2)Cc2ccccc2OC)c(O)c1 | -63.2* | 91.0* | 86.7* | 91.2* | ? | ?
COCC(=O)Nc1ccc2c(c1)[C@@H]1C[C@H](CC(=O)NCc3cccnc3)O[C@H](CO)[C@@H]1O2 | . | . | . | . | -5.8 | -1.1
C[C@@H]1CN([C@H](C)CO)S(=O)(=O)c2ccc(C#CC3CCCC3)cc2O[C@H]1CN(C)C | . | . | . | . | . | 27.3
CN(C)C(=O)c1ccc(-n2nc(C(F)(F)F)c3c2CCCC3)cc1 | -10.6 | . | 8.7 | 58.7* | 1.6 | .
CCOc1ccc2nc(NC(=O)CN3CCC(n4nnc5cc(F)ccc54)CC3)sc2c1 | -9.6 | 57.5* | 8.4 | 33.1 | . | .
Nc1ccc(C(=O)n2c3ccccc3c3ccccc32)cc1 | -28.9 | 51.3* | 47.9 | 36.6 | 0.3 | .
COc1ccc(/C=C2\SC(=S)N(CCCC(=O)N3CCOCC3)C2=O)cc1OC | 4.8 | -1.6 | 17.4 | 22.3 | 1.4 | 0.5
COc1ccc(C(=O)Nc2ccc(N3CCN(C)CC3)cc2)cc1 | -5.5 | -42.3 | -0.1 | 13.7 | -18.8 | -96.0
CCOc1ccc(-c2nnc(SCc3nnc(-c4ccccc4)o3)n2-c2ccccc2F)cc1 | 9.4 | 61.1* | -2.5 | 52.0* | . | .
CCOc1cccc2sc(N(CCCN(C)C)C(=O)c3ccc(S(=O)(=O)N4CCc5ccccc5C4)cc3)nc12 | -0.3 | -38.1 | 3.5 | -7.8 | 1.1 | .
C[C@@H]1CN([C@@H](C)CO)S(=O)(=O)c2ccc(C#Cc3cccnc3)cc2O[C@H]1CN(C)CC1CCOCC1 | . | . | . | . | 6.8 | 15.0
